Reference: PubChem BioAssay (EPA / NIEHS)
Activity calls are given as the source filed them. How the source made its calls: active means hit-call score of the fitted dose curve at least 0.9, where 1 is the maximum; inactive means score below 0.9.

Read-out: NAD(P)H dehydrogenase [quinone] 1 (NQO1), NQO1 (gene 1728)
Assay: LTEA_HepaRG_NQO1: Life Technologies and Expression Analysis (LTEA) Assay for NAD(P)H dehydrogenase [quinone] 1 (NQO1) using HepaRG (AID 2283526)
Settings: mRNA level, 48 h; actives raise or lower the signal
Procedure: LTEA_HepaRG is a cell based, multiplexed-readout assay that uses HepaRG, a human liver cell line, with measurements taken at 48 hours after chemical dosing on a 96-well plate.LTEA_HepaRG_NQO1 is one of 102 assay component(s) measured in the LTEA HepaRG cell culture assay. It is a marker of Diseases associated with NQO1 include Tardive Dyskinesia and Childhood Leukemia.Data from the assay component LTEA_HepaRG_NQO1 was analyzed into 1 endpoint. This assay endpoint, LTEA_HepaRG_NQO1, was analyzed with bidirectional fitting relative to DMSO as the negative control and baseline of activity. Using a type of inducible reporter, measures of mRNA induction for gain or loss-of-signal activity can be used to understand regulation of transcription factor activity. To generalize the intended target to other relatable targets, this assay endpoint is annotated to the oxidoreductase intended target family, where the subfamily is quinone-acceptor.
A total of 1060 chemcials from the ToxCast library were tested in eight-point concentration-response experiments. Cell culture and cytotoxicity assays were conducted at Thermo Fisher Scientific's Custom Services facility (Madison, WI). A single lot of human HepaRG cells (Thermo Fisher Scientific, Frederick, MD) was used for the cell culture experiments. 96-well format collagen type I coated plates of human HepaRG cells were prepared using established methods. Briefly, cryopreserved HepaRG cells were thawed, plated at a density of approximately 100,000 cells/well in HepaRG Thaw, Plate, and General Purpose media (HPRG770, Thermo Fisher Scientific), and incubated for 48 hours. 0.5% DMSO was selected as vehicle control to balance the requisite need of DMSO in HepaRG cultures to maintain differentiation (for example, baseline metabolism, proportions of hepatocytes vs. cholangiocytes), while enabling further hepatic receptor pathway activation (for example, PXR and CAR) in response to chemical exposure. 48 hours after plating, the culture medium was replaced with HepaRG Serum-Free Incudtion Media. Cells were exposed to each test chemical in duplicate and maintained in CO2 incubators for another 48 hours. Chemical plates were thawed to room temperature and 200x concentrations of treatment groups were prepared. 8-point conentration-reponse curves were made with the highest exposure at 100 uM, followed by half-log dilutions, all in 0.5% DMSO. Each test plate contained variouse controls, induction positive controls (1mM phenobarbital), cytotoxicity positive controls ([…] aflatoxin B1), vehicle controls (0.5% DMSO), and total lysis controls (0.5% DMSO). Cell morphology images were taken using an Essen IncuCyte FLR automated microscope, with six 96-well plates imaged in about 24 minutes. Images were captured and exported and JPEG files. Spent culture media was transfered to black-well plates for the LDH assay, and remaining media was sorted at -80 C for later use. Cells were treated with RLT buffer and frozen until shipped for gene expression analysis. Total RNA was isolated from the cell suspension in 75 uL of Buffer RLT (Qiagen, Germantown, MD 20874) by Quintiles/Expression Analysis (Durham, NC) using a custom isolation procedure. Total RNA from each plate well was transferred to a preamplification plate. Fluidigm's 96.96 Dynamic ArrayTM (Fluidigm, Amsterdam, the Netherlands) technology was used for gene expression analyses by quantitative reverse transcription polymerase chain reaction (qRT-PCR, performed by Quintiles/Expression Analysis, Durham, NC)89. Standard TaqManTM Assays (Applied Biosystems/ThermoFisher Scientific, Foster City, CA) were used to assess the expression of 93 genes selected based on their selectivity and sensitivity to important hepatic receptors known to be modulated by environmental chemicals; importance in human hepatocyte functionality; and hepatotoxicity. […]

outcome, inactive:
CC(C)(O)c1ccc(CNC(=O)c2cccnc2Oc2ccc(F)cc2)cc1, CCC(C)N(C)C(=O)c1cc2ccccc2c(-c2ccccc2Cl)n1 (stereo not given), Cc1occc(=O)c1O, CC(=O)OC1CC(C)OC(C)O1 (stereo not given), C/C=C/C=C/C(=O)O, CC(N)=O, Cc1ccc(-c2cc(C(F)(F)F)nn2-c2ccc(S(N)(=O)=O)cc2)cc1, OCC(CO)n1cnc(-c2ccc(F)cc2)c1-c1ccnc(Oc2ccccc2)n1, COC(=O)CCC(=O)OC, CN(C)CCCN(C)CCCN(C)C, CC(C)OC(=O)C(C)(C)Oc1ccc(C(=O)c2ccc(Cl)cc2)cc1, CC(=O)S[C@H](C(=O)N[C@H]1Cc2ccccc2[C@H]2CCC[C@@H](C(=O)O)N2C1=O)C(C)C, O=C1c2c(O)cccc2Cc2cccc(O)c21, O=C(N[C@@H](c1ccccc1)[C@@H]1CCCCN1)c1cccc(C(F)(F)F)c1Cl, C=CCCCCCCCCCCCC, CCCCCCCCCC[N+](C)(C)[O-], O=Cc1ccccc1C=O, CC(C)c1cccc(C(C)C)c1NC(=O)NS(=O)(=O)c1cc(C(C)(C)O)co1, CCCCCCC(C=O)=Cc1ccccc1, COC(=O)CCCC(=O)OC, O=C(O)CN(CC(=O)O)CC(=O)O, O=[Si]=O, CO[C@@H]1COCC[C@@H]1N[C@@H]1CC[C@@](C(=O)N2CCc3ncc(C(F)(F)F)cc3C2)(C(C)C)C1, CCCCC(CC)COC(=O)CCCCCCCC(=O)OCC(CC)CCCC (stereo not given), CC(=O)[C@@]1(O)CC[C@H]2[C@@H]3CCC4=CC(=O)CC[C@]4(C)[C@H]3CC[C@@]21C, O=C1O[C@H]([C@H](O)CO)C(O)=C1O, O=C1NC(=O)C(c2ccccc2)(c2ccccc2)N1, O=C(O)CC(O)(CC(=O)O)C(=O)O, CCCCCCC(CCCCCCCCCCC(=O)OCC(COC(C)=O)OC(C)=O)OC(C)=O (stereo not given), c1ccc2occc2c1, CC(COCC(C)OC(=O)c1ccccc1)OC(=O)c1ccccc1 (stereo not given), CC(=O)O, CSc1ccc(Oc2ccc(S(N)(=O)=O)cc2CN(C)C)cc1C, CC(=O)O[C@]1(C(C)=O)CC[C@H]2[C@@H]3C=C(Cl)C4=CC(=O)[C@@H]5C[C@@H]5[C@]4(C)[C@H]3CC[C@@]21C, CCCCCCCCCCCCCCOS(=O)(=O)O, NC1CCCCC1, CCCCc1nc2cccnc2n1Cc1ccc(-c2ccccc2-c2nnn[nH]2)cc1, C/C=C/c1ccc(OC)cc1, CCCC(=O)O

AC50, active:
CN(C)CCCN1c2ccccc2Sc2ccc(Cl)cc21 83.9 µM
